Most compounds without a hit are left out; they make up all but 7.5% or so of the library.
ELG1 repair inh = blocks ELG1-dependent DNA repair in HEK293T cells. HEK293T ELG1-luciferase reporter, luminescence, 16 h; DNA damage induced by 5-fluorouridine. Potency, µM (highest dose often 46.1 µM), most hits filed as inhibitors. hit rate 2.3% among 330,000. AID 504467; further: nearly all actives have a fitted effect of over 55% in size
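Cells (2,000 per well) received 5-fluorouridine plus test compound or DMSO and were incubated 16 hr at 37 °C, 5% CO2. Luciferase activity was read by luminescence 30 min after ONE-Glo addition; signal suppression marked inhibition of damage-induced ELG1 function.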
B2AR arrestin = agonists driving beta-arrestin recruitment to human beta2-adrenergic receptor; hit rate 0.02% among 330,000; beta-arrestin recruitment to beta2AR, cell-based reporter; Potency, µM (top dose mostly 46.1 µM), usual class: activators; further: nearly all actives have a fitted effect of over 65% in size
RORgamma inh = ROR gamma (mouse) transcription inhibition | P51450 | Drosophila S2 Gal4-RORgamma UAS-luciferase reporter, 20 h | Potency, µM (titrated, usually from 53.6 µM), actives largely listed as inhibitors | hit rate 5.4% among 310,000 | AID 2551; further: nearly all actives have a fitted effect of over 60% in size
Target sequence (P51450 whole entry, looked up, the tested form may be a part): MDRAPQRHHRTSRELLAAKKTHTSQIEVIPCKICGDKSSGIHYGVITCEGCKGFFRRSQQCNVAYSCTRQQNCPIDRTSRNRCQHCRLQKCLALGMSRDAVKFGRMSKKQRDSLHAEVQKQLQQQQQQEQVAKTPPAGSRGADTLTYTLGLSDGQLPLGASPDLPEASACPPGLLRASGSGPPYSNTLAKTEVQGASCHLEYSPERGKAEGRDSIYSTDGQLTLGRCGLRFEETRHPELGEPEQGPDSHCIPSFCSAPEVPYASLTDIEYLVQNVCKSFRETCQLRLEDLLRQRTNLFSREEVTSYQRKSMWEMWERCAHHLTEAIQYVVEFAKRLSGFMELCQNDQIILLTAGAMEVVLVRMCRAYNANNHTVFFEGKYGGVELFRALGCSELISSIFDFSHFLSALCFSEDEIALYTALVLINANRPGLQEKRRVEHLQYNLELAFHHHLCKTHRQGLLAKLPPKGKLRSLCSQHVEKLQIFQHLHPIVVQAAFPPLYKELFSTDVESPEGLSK
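In this cell-based reporter format, copper sulfate (700 uM final) drives Gal4–ROR gamma fusion expression from a metallothionein promoter in Drosophila Schneider cells; compounds preincubated 1 hr, reporter read after 20 hr at ambient temperature.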
TSHR antag = blocks TSH signaling through the human TSH receptor; activity change, negative = inhibition, % at 11.5 µM; hit rate 0.2% among 330,000; AID 504810; P16473; TSHR-expressing cells, TSH-stimulated cAMP HTRF, 2 h; stronger effect = lower value;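 active means activity change below a set negative limit, meaning inhibition stronger than a set level, cut at about -70% in these data; inconclusive means activity change between two set negative limits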
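Freshly harvested TSHR cells receive pin-tooled compound, then EC80 TSH at 4nM final. After 2 hours at 37 deg C, antibody in lysis buffer and cAMP-d2 are added; 30 minutes at ambient temperature precede the HTRF read.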
VP16 counter = counter-screen for ROR gamma inhibitors: Gal4-VP16 reporter; Drosophila S2 Gal4-VP16 UAS-luciferase, luminescence, 20 h; Potency, µM (top dose mostly 53.6 µM), hits mostly inhibitors; hit rate 3.5% among 310,000;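 further: Gal4-VP16 expression switched on by copper sulfate through the metallothionein promoter; nearly all actives have a fitted effect of over 50% in size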
Large screens that a line does not name were inactive. Unless noted, the call rests on the fitted dose curve; in most records, active means well fitted curve in the direction sought with a large enough effect; inconclusive means small, poorly fitted or top-dose-only effect, or another doubt; inactive means no such curve, though single readings can be large; an effect the other way counts as inactive or inconclusive.

COc1cc(C2Oc3ccccc3C=C2[N+](=O)[O-])cc(OC)c1OC (centres undefined)	ELG1 repair inh inconclusive, RORgamma inh inconclusive, VP16 counter 12.6µM
CCCc1cc(=O)n(-c2nc3ccccc3s2)[nH]1	ELG1 repair inh 21µM, RORgamma inh inconclusive
COc1ccccc1N(C)S(=O)(=O)c1ccc(C(=O)NCC(C)C)cc1	ELG1 repair inh inconclusive, RORgamma inh inconclusive
CCC(C)Sc1nnc(CNC(=O)C23CC4CC(CC(C4)C2)C3)n1C1CCCCC1 (centres undefined)	RORgamma inh 11µM, VP16 counter inconclusive
COCCn1c(=O)c(C)nc2cnc(N3CCNCC3)nc21	none (no result: ELG1 repair inh, B2AR arrestin, TSHR antag)
Cc1ccc(OCCSc2nc3ccccc3n2CCC(=O)O)cc1	none
COc1ccc(OC)c(CC(=O)Nc2ccc3c(c2)CCC3)c1	none
O=c1c(CCc2ccccc2)nc2cnc(N3CCOCC3)nc2n1C[C@H]1CCCO1	none (no result: ELG1 repair inh, B2AR arrestin, TSHR antag)
C=CCOC(=O)C1=C(C)NC(SCC(=O)N(CC)CC)=C(C#N)C1c1ccco1 (centres undefined)	ELG1 repair inh 8.2µM (no result: VP16 counter)
COc1ccc(C(=O)CCS(=O)(=O)c2ccc(F)cc2)cc1OC	none
O=C(CN1C(=O)NC(c2ccccc2)(c2ccccc2)C1=O)NCCc1ccc(F)cc1	none (no result: RORgamma inh, VP16 counter)
Cc1ccc(C#CC2C=CC(Oc3ccc4c(c3)OCO4)C(CO)O2)c(C)c1 (centres undefined)	none (no result: ELG1 repair inh, B2AR arrestin, TSHR antag)
O=C(c1ccccc1)c1ccc(Cn2cc(CCCO)nn2)cc1	RORgamma inh inconclusive, VP16 counter 13µM
O=[N+]([O-])c1cccnc1N1CCC(c2cc(-c3cccc(C(F)(F)F)c3)n[nH]2)CC1	RORgamma inh 13µM, VP16 counter inconclusive
COC(=O)[C@H](Cc1ccccc1)NC(=O)O[C@@H]1C(=O)c2ccc(OC)cc2O[C@H]1c1ccc2c(c1)OCO2	none (no result: ELG1 repair inh, B2AR arrestin, TSHR antag)
CC(C)(C)N=C1NN=C(c2ccc(Cl)cc2)CS1	ELG1 repair inh inconclusive, RORgamma inh 7.1µM, VP16 counter inconclusive
Cc1ccc2c(CSc3nnnn3C)cc(=O)oc2c1	none
NS(=O)(=O)c1ccc(NC(=S)NCc2ccc(Cl)cc2)cc1	none
COc1ccc(NC(=S)c2ccncc2)cc1	none
Cc1cccc(NNC(=O)C(=O)NNc2cccc(C)c2)c1	ELG1 repair inh 6.5µM
Cc1ccc(C(=O)Nc2ccc3c(c2)OCCO3)cc1	ELG1 repair inh inconclusive, RORgamma inh 10µM, VP16 counter 10µM
O=C(Nc1nc(-c2ccccn2)cs1)c1ccc2c(c1)OCCO2	ELG1 repair inh inconclusive, RORgamma inh 3.2µM, VP16 counter 10µM
Cc1ccccc1NC(=O)c1[nH]cnc1C(=O)NN	none
COc1cc(OC)c(N(C)S(=O)(=O)c2cccc(C(=O)NC3=NCCS3)c2)cc1Cl	ELG1 repair inh 16µM, RORgamma inh 10µM, VP16 counter inconclusive
COc1ccc(OC)c(-c2csc(N(CC3CCCO3)C(=O)Cc3ccccc3)n2)c1 (centres undefined)	ELG1 repair inh inconclusive
Fc1ccccc1COc1ccc(Br)cc1CNCc1ccncc1	ELG1 repair inh inconclusive, RORgamma inh inconclusive, VP16 counter inconclusive (no result: TSHR antag)
CC(C)c1ccc(NC(=O)C2CCN(c3ncnc4c3nc3n4CCCCC3)CC2)cc1	ELG1 repair inh inconclusive
O=C(/C=C\c1ccccc1)c1ccccc1O	none (no result: ELG1 repair inh, B2AR arrestin, TSHR antag)
Cc1ccc(OCC(=O)N/N=C\c2cn(Cc3ccccc3)c3ccccc23)cc1C	RORgamma inh 11.2µM, VP16 counter inconclusive
O=C(NC(=S)NC1CCCc2ccccc21)c1ccco1 (centres undefined)	RORgamma inh 7.1µM, VP16 counter inconclusive
CCN(CC)c1ccc(CN2CCC(C(=O)NCc3ccc(C)cc3)CC2)cc1	ELG1 repair inh inconclusive
COc1ccc(N2C(=O)CC(Sc3nc(C)cc(C)n3)C2=O)cc1OC (centres undefined)	VP16 counter inconclusive
O=C(NC(=S)NC1CCC(O)CC1)c1ccco1 (centres undefined)	ELG1 repair inh inconclusive (no result: RORgamma inh, VP16 counter)
C=CCn1c(O)c(N=NC(=S)Nc2cccc(C)c2)c2ccccc21	RORgamma inh 0.251µM, VP16 counter 0.447µM
CCOc1cc(N2CCOCC2)c(OCC)cc1NC(=O)COc1ncnc2ccccc12	none
CCC(=O)N/C(=N/c1nc(C)cc(C)n1)Nc1ccc(C)cc1	ELG1 repair inh inconclusive
CCN(CC)CCCCn1c(-c2ccccc2)nc2c(N(CCOC)CCOC)nc(C)nc21	none (no result: ELG1 repair inh, B2AR arrestin, TSHR antag)
Cc1ccc(S(=O)(=O)OCC2CN3C(CCC(C)C3c3ccc(Br)cc3)C(=O)O2)cc1 (centres undefined)	none (no result: ELG1 repair inh, B2AR arrestin, TSHR antag)
Cc1ccc(OCCCCNC(C)c2ccccc2)c(C)c1 (centres undefined)	none
CCN1C(=S)N[C@@H](c2ccccc2)C(C(=O)OC)=C1C	ELG1 repair inh inconclusive, RORgamma inh 3.2µM, VP16 counter inconclusive
CC(C)C[C@H](NC(=O)[C@H](Cc1ccccc1)NC(=O)CNC(=O)[C@H](CCC(=O)O)NC(=O)[C@H](CCCNC(=N)N)NC(=O)[C@H](C)NC(=O)[C@H](C)NC(=O)[C@@H](N)CC(=O)O)C(=O)N[C@@H](CC(=O)O)C(=O)N[C@H](C(=O)N[C@@H](CC(C)C)C(=O)N[C@H](C(=O)N[C@H](C(=O)N[C@@H](CC(C)C)C(=O)N[C@@H](Cc1cnc[nH]1)C(=O)N[C@@H](CCCNC(=N)N)C(=O)N[C@@H](C)C(=O)NCC(=O)N[C@@H](C)C(=O)N[C@@H](CCCNC(=N)N)C(=O)O)C(C)C)C(C)C)[C@@H](C)O	none (no result: ELG1 repair inh, B2AR arrestin, TSHR antag)
CN(C(=O)CSc1nc2ccccc2n1CCc1ccccc1)C1CCS(=O)(=O)C1 (centres undefined)	RORgamma inh 15.8µM, VP16 counter inconclusive
CCC(CC)c1nnc(NC(=O)c2c(C)nn(Cc3ccccc3Cl)c2C)s1	RORgamma inh 11µM, VP16 counter inconclusive
O=C(CCC(=O)Nc1cccc(Cl)c1)N/N=C/c1cc([N+](=O)[O-])ccc1O	ELG1 repair inh inconclusive, RORgamma inh 11.2µM, VP16 counter inconclusive
NNC(=O)CSc1cccc2cccnc12	none
Cc1ccc(S(=O)(=O)CCC(=O)c2ccc(F)cc2)cc1	RORgamma inh 3.98µM, VP16 counter 2.82µM
Cc1cccc(CNc2nc(-c3cccnc3)nc3ccccc23)c1	none (no result: ELG1 repair inh, B2AR arrestin, TSHR antag)
O=c1c2ccccc2nc(/C=C/c2ccc(Cl)cc2)n1CCO	RORgamma inh inconclusive
Clc1ccc(-n2nnnc2SCc2c(-c3ccccc3)nc3sccn23)cc1	ELG1 repair inh inconclusive, RORgamma inh inconclusive, VP16 counter 6.3µM
COc1ccc(Nc2nc(-c3ccccc3)nc3ccccc23)cc1S(=O)(=O)N1CCOCC1	ELG1 repair inh 8.2µM, RORgamma inh inconclusive
Cc1ccc(N=C2NC(=O)/C(=C/c3cn(C)c4ccccc34)S2)cc1C	ELG1 repair inh inconclusive, RORgamma inh 12.6µM, VP16 counter inconclusive

Assay outcomes from PubChem.
